Rango complex inh: Rango-importin beta binding inhibition | Potency, µM (titrated, usually from 92.2 µM), inactives show top-dose inhibition of complex formation | 340,000 compounds, 0.031% hits | Q14974 | Rango CFP/YFP FRET sensor + importin beta, 45 min;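 also: potency is read from the fitted curve at half-maximal effect; 0% = DMSO wells and 100% = buffer wells lacking importin beta; nearly all actives have a fitted effect of over 15% in size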
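FRET biosensor (snurportin 1 IBB flanked by EYFP and cerulean), 50 nM, with compound 5 min, then 0.125 microM importin beta in PBS, 1 mM DTT, 0.02% Tween-20, 0.1% BSA. CFP/YFP ratio read after 45 min at room temperature; pre-read flags interference.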
TSG101-PTAP inh: blocks PTAP/TSG101 interaction to inhibit HIV-1 budding; Fluorescence polarization, FITC-PTAP peptide / Tsg101 binding; Potency, µM (highest dose often 115 µM), for inactives: at the highest dose activity change, negative = inhibition, hits mostly inhibitors; AID 493005; 340,000 tested, under 10 active; Q99816; active = well fitted inhibition curve with a large enough effect in the main read-out, with a control signal flat, not every such curve was filed as active; inconclusive = small, poorly fitted or top-dose-only effect, or effect the other way, or a change in a side signal; inactive = no such curve, though single readings can be large or run the other way; also: potency is read from the fitted curve at half-maximal effect; % of control where 0% means no effect
Target sequence (Q99816 whole entry, looked up): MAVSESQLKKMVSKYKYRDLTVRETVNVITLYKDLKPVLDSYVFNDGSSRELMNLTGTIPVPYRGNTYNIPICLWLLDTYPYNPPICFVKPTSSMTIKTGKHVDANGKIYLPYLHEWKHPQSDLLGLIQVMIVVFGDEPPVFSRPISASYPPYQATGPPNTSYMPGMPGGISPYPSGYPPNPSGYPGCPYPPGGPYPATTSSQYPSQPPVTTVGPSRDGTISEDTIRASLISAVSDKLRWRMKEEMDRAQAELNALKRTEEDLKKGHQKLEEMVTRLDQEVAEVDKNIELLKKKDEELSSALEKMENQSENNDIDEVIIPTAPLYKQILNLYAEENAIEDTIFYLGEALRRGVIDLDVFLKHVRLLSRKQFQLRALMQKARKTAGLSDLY
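Steps: Tsg101 binding domain dispensed (10 uM final), compounds pinned in DMSO, FITC-labeled PTAP-motif peptide added (50 nM final); after 20 min binding at room temperature, polarization measured.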
D3 antag: D3 dopamine receptor (human) antagonism; 360,000 compounds, 2.5% hits; AID 652054; D3R cells, DiscoveRx beta-arrestin luminescence, antagonist mode; stronger effect = lower value; P35462; max response, negative = inhibition, %; in the data active = max response below about -50%; inconclusive = no clear call, values can overlap the other calls; also: % is scaled to controls: 0 for no effect and ±100 for the full control effect
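Cells plated overnight at 1500 cells/well, then exposed to library compounds with dopamine controls for 90 minutes at 37 degrees C. DiscoveRx reagent added for 30–60 minutes at room temperature; luminescence read, quantitative HTS format.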
Mm-Cpn inhibitor: M. maripaludis TRiC chaperonin inhibition; purified Mm-Cpn ATPase, ADP Transcreener TR-FRET; Potency, µM (doses to about 76.9 µM), without a hit: at the top dose activity, negative = inhibition, hits mostly inhibitors; 330,000 compounds, 0.031% hits; active = well fitted inhibition curve with a large enough effect; inconclusive = small, poorly fitted or top-dose-only effect; also: potency is read from the fitted curve at half-maximal effect; % is scaled to controls: 0 for no effect and ±100 for the full control effect; nearly all actives have a fitted effect of over 80% in size
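Measured: ADP formation by purified Mm-CPN. Conditions: 25 nM protein, 10 uM ATP, Tris pH 7.4 with Mg2+, K+ and DTT, 37°C for 30 min. Detection: Transcreener HTRF after 30 min at room temperature.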
Rango release inh: prevents RanGTP from dissociating the Rango-importin beta complex. O95149+P62826. Biochemical FRET Rango-importin beta, RanGTP-induced dissociation. Potency, µM (top dose mostly 46.1 µM), for the others: top-dose activity change, negative = inhibition. 340,000 compounds, 0.071% hits. AID 540253; also: potency is read from the fitted curve at half-maximal effect; % of control where 0% means no effect; nearly all actives have a fitted effect of over 45% in size
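Rango FRET biosensor (snurportin-1 IBB flanked by N-terminal EYFP and C-terminal CFP10) at 0.1 uM, with 0.25 uM importin beta in PBS, 1mM DTT, 0.02% Tween-20, 0.1% BSA. 0.6 uM Ran, 2mM GTP and 0.2 uM RCC1 were then added for 45 min at room temperature. Inhibition read as loss of FRET rise.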
DRD3 agonist: agonists of human D3 dopamine receptor | D3R DiscoveRx beta-arrestin cells, luminescence, 90 min | max activation, % | 410,000 compounds, 0.58% hits | P35462; in the data active = max activation above about 30%; also: 0% is about no effect
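Agonist mode: compounds and dopamine controls were applied to plated cells for 90 min at 37 degrees C after an overnight attachment at 1500 cells/well. Luminescent read-out followed 30 - 60 minutes at room temperature with DiscoveRx detection reagent.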
Active calls of the source: *; ? = inconclusive; · = no result given; [ ] = remark or other dose. Only some compounds are listed: those with a hit (about 2.9% of all), similar ones and a draw of the others. Unless noted, calls follow the shape of the full dose curve.

SMILES	Rango complex inh	TSG101-PTAP inh	D3 antag	Mm-Cpn inhibitor	Rango release inh	DRD3 agonist
CC1(C)CC(=O)C=C(c2ccc(Oc3ccccc3)cc2)C1	0%	-2%	-65*	-2%	-11%	-6
CC(=O)N1CN(C2CCS(=O)(=O)C2)Cc2c1sc1c2CCCC1 (stereo not given)	0%	-4%	-56*	-1%	4%	9
COc1ccc(S(=O)(=O)NCCC(=O)OCC(=O)NC2CC2)cc1	4%	0%	8	-16%	-7%	8
O=C(NCCCN1CCc2ccccc2C1)C1CCN(S(=O)(=O)N2CCCC2)CC1	0%	-9%	-80*	?	0%	-28
COc1ccc(C(=O)C2CCCN(Cc3sc(N4CCCC4)nc3Cl)C2)c(OC)c1 (stereo not given)	0%	-2%	-65*	1%	28%	-20
CCc1cccc(C)c1NC(=S)N(CCN(C)C)C(C)c1ccco1 (stereo not given)	2%	-4%	17	2%	-12%	5
CC1CCN(c2nc(-c3ccccc3)cc(C(F)(F)F)n2)CC1	-1%	-5%	-22	1%	0%	2
COc1cc(/C=C(/C(=O)c2cccs2)c2nc3ccccc3[nH]2)ccc1O	0%	-4%	-19	1%	-25%	-28
O=C[C@H](O)[C@@H](O)[C@@H](O)[C@H](O)CO	·	·	·	·	·	-19
Cc1ccc(C(=O)NC(Cc2ccccc2C(F)(F)F)C(=O)O)cc1 (stereo not given)	4%	-2%	?	-1%	6%	40*
O=C(C1CC1)N1CCN(c2ccnc3cc(Cl)ccc23)CC1	-1%	0%	-68*	-2%	-2%	2
Cc1cc(C)nc(SCc2ccc(C(=O)NNC(=O)Nc3cccc(Cl)c3)cc2)n1	-1%	-1%	-58*	2%	-5%	-6
Cc1cc(S(=O)(=O)Nc2cccc(C(=O)O)c2)c(C)c(S(=O)(=O)c2ccccc2)c1	·	·	·	·	·	5
COc1ccc(Cl)cc1NC(=O)CN(C)C(=O)c1cc2c(s1)CCCC2	0%	-4%	-8	-3%	1%	-15
CCCCN(CC)CCCNC(=O)CC1Oc2ccccc2NC1=O (stereo not given)	-3%	-6%	-21	0%	-9%	1
O=C(CSc1nccn1-c1ccc(F)cc1)Nc1ccc(OC(F)(F)F)cc1	·	·	·	·	·	4
Cc1cc(C)nc(SCc2cc(=O)c(OC(=O)c3cccc([N+](=O)[O-])c3)co2)n1	3%	-3%	68	1%	1%	111*
CCOC(=O)c1ccccc1NC(=O)CN1CCCN(Cc2cccc(Cl)c2)S1(=O)=O	·	·	·	·	·	6
Cc1c(C(=O)N(C)C)sc2nc(-c3ccccn3)[nH]c(=O)c12	3%	-3%	-57*	4%	-1%	1
Cc1cccc2cc(COC(=O)c3cccnc3)c(=O)[nH]c12	-3%	-1%	-1	-2%	28%	8
O=C1CC[C@@H](C(=O)N[C@H]2C[C@@H]2c2ccccc2)N1	·	·	·	·	·	-5
C[C@@H](CO)NC(=O)[C@H]1O[C@@H](n2ccc(=O)[nH]c2=O)[C@H](O)[C@@H]1O	·	·	9	·	·	8
CCC(C)n1c(C)nc2c(c1=O)c1nc3ccccc3nc1n2CCC1=CCCCC1 (stereo not given)	1%	-2%	31	-4%	1%	-1
C[C@@H]1CCN(C(=O)[C@H](CCCN=C(N)N)NS(=O)(=O)c2cccc3c2NC[C@H](C)C3)[C@@H](C(=O)O)C1	·	·	·	·	·	95*
COc1ccccc1CNC(=O)c1ccc(C)c(-n2cnc3cccnc32)c1	·	·	·	·	·	3
SMILES	Rango complex inh	TSG101-PTAP inh	D3 antag	Mm-Cpn inhibitor	Rango release inh	DRD3 agonist
Cc1cc(C)n2c(Nc3c(C)cccc3C)c(-c3ccccn3)nc2n1	·	·	-70*	·	·	-12
COc1ccc(C(=O)C2CCCN(Cc3cc(C)c(O)c(C)c3)C2)c(OC)c1 (stereo not given)	0%	-3%	?	1%	11%	-25
Cc1ccc(C2NC(=O)NC3=C2CCc2ccccc23)cc1 (stereo not given)	3%	-8%	-86*	-1%	-19%	1
Cc1ccc(N2CC(c3nc4ccccc4n3C)CC2=O)cc1C (stereo not given)	-3%	-1%	5	0%	8%	1
O=C(NCc1ccco1)Nc1ccc2nsnc2c1	0%	0%	-59*	-10%	2%	0
Cc1cc(-c2ccccc2)nc(N/N=C/c2ccc(O)cc2)n1	-2%	-8%	2	1%	-1%	9
COc1ccccc1N1CCN(C2CCCN(C(=O)c3cccc(-c4ccco4)c3)C2)CC1 (stereo not given)	0%	-5%	-66*	-4%	-11%	-13
COc1ccc(Cl)cc1-c1n[nH]c(=S)o1	4%	-8%	-84*	?	14%	-5
Cc1cccc(S(=O)(=O)NC(=O)C2(C)CCN2C(=O)CC2CCCCC2)c1 (stereo not given)	·	·	-4	·	·	4
COc1ccc(NC(=O)C2(S(=O)(=O)c3ccc(C)cc3)CC2)c(OC)c1	·	·	·	·	·	4
Clc1cccc(CNCCCSc2nnnn2-c2ccccc2)c1	·	·	·	·	·	-20
CC(C)(C)C(=O)CSc1nc2ccsc2c(=O)n1Cc1ccccc1F	·	·	·	·	·	-17
OC(COc1ccccc1F)CN1CCC(Cc2ccccc2)CC1 (stereo not given)	-4%	-2%	-81*	-2%	1%	-25
CCOC(=O)C(C)Sc1ccc2nnc(-c3ccc(F)cc3)n2n1 (stereo not given)	4%	-8%	15	-3%	-1%	35*
Cc1ccc(Cl)cc1-c1cc(C(=O)Nc2ccc(F)cc2)[nH]n1	·	·	-85*	·	·	-18
O=C(Nc1ccc(Cl)c(C(F)(F)F)c1)C(Cc1ccccc1)NS(=O)(=O)c1ccc(Br)s1 (stereo not given)	·	·	·	·	·	-2
O=C(Nc1cccc(NC(=O)c2ccccc2Cl)c1)c1ccco1	0%	-1%	2	3%	-7%	3
CCOC(=O)c1ccccc1NC(=O)N1CCCN(S(=O)(=O)c2ccc3c(ccn3CC)c2)CC1	·	·	·	·	·	-9
O=[N+]([O-])c1cccc(S(=O)(=O)Nc2nc3ccccc3nc2Nc2cccc(S(=O)(=O)N3CCCCC3)c2)c1	-5%	-4%	-6	1%	11%	14
CSc1ccc(/C=N/N2CCN(Cc3ccc(Cl)cc3)CC2)cc1	0%	1%	-54*	0%	16%	-18
O=C(CSc1nccn1-c1ncc(C(F)(F)F)cc1Cl)c1ccc(Cl)cc1	-1%	-4%	-107*	-4%	-3%	1
C=CCn1cc(/C=C2\SC(N3CCOCC3)=NC2=O)c2ccccc21	?	-3%	-1	-6%	16µM*	-1
Cc1ccc(/C=C/C(=O)N2CCC(c3nc4ccccc4o3)CC2)cc1	·	·	·	·	·	-3
